Experimental data reported in PubChem BioAssay (NCATS).
Results filed as inconclusive are left out. Activity calls are given as the source filed them. Calls follow the shape of the dose curve; as a rule, active = well fitted curve in the direction sought with a large enough effect; inconclusive = small, poorly fitted or top-dose-only effect, or another doubt; inactive = no such curve, though single readings can be large; an effect the other way counts as inactive or inconclusive.

What was measured:
[1] = target: Phospholipid hydroperoxide glutathione peroxidase GPX4 (Homo sapiens) (UniProt P36969); test: Primary qHTS Assay for Inhibitors of Recombinant Selenoprotein Glutathione Peroxidase 4 (GPX4) (AID 1845192); also: nearly all actives have a fitted effect of over 65% in size
Outline: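 NADPH consumption followed by fluorescence at 340/450 nm, t=0 and after 15 min at room temperature. Reaction started with cumene hydroperoxide (0.5 mM final) after 30 min compound–GPX4 preincubation; final 200 nM GPX4, 100 nM GR, 1 mM GSH, 0.5 mM NADPH.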

[2] = target: Luciferin 4-monooxygenase (Photinus pyralis) (UniProt P08659); test: Primary firefly luciferase (FLuc) qHTS assay for identification of artifact compounds. (AID 1845220); also: nearly all actives have a fitted effect of over 60% in size
Outline: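 Cell-free, 1536-well qHTS. Buffer pH 7.6 with 0.01% Tween-20 and 0.05% BSA; 10 uM D-luciferin, 10 uM ATP; 10 nM P. pyralis luciferase; luminescence after 5 min.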

[3] = Primary fluorescence-based thiol-reactive (MSTI) qHTS assay for identification of artifact compounds. (AID 1845221);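 also: series mostly up to about 54 µM; thiol-reactive compounds lower the probe fluorescence signal; nearly all actives have a fitted effect of over 65% in size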
Outline: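 First, 4 uM MSTI in 2% DMSO/PBS pH 7.4 was dispensed; next, compounds were added; then plates sat 1 h at room temperature without light. Finally, emission at 598 nm was recorded.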

[4] = Primary redox qHTS assay for identification of artifact compounds. (AID 1845223)
Outline: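 Redox-cycling detection via DTT (250 uM final) oxidation coupled to Amplex Red (25 uM)/HRP (250 mU/mL) in HBSS. 15 min preincubation plus 30 min after DTT, room temperature. Ex/Em 525/598 nm; 4-parameter Hill fit against DMSO and 10 uM DA3003.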

[5] = system: Nanoluciferase (engineered Oplophorus gracilirostris luciferase); test: Primary Nanoluciferase (NLuc) qHTS assay for identification of artifact compounds. (AID 1845222); also: series mostly up to about 54 µM
Outline: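 Compounds are pinned into diluted (1:55) conditioned medium of NLuc-expressing S16 cells and held 15 min at room temperature protected from light. Nano-Glo substrate follows, and luminescence is read 5 min later.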

Measured: Potency

Phospholipid hydroperoxide glutathione peroxidase GPX4 (Homo sapiens), sequence (P36969 whole entry, looked up): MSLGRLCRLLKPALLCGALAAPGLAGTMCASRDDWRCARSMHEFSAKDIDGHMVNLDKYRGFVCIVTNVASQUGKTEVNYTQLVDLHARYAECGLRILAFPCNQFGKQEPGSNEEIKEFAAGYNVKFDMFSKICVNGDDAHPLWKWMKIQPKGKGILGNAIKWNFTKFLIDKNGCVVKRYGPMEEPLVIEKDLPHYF

O=C1CCC[C@@H]2[C@H]3CCC[N+]4([O-])CCC[C@@H](CN12)[C@@H]34 (some centres not stated)
inactive: [1] | [2] | [3] | [4]

CCCCCCCCCC(=O)N[C@@H](Cc1c[nH]c2ccccc12)C(=O)N[C@H](CC(N)=O)C(=O)N[C@@H](CC(=O)O)C(=O)N[C@@H]1C(=O)NCC(=O)N[C@@H](CCCN)C(=O)N[C@@H](CC(=O)O)C(=O)N[C@H](C)C(=O)N[C@@H](CC(=O)O)C(=O)NCC(=O)N[C@H](CO)C(=O)N[C@@H]([C@@H](C)CC(=O)O)C(=O)N[C@@H](CC(=O)c2ccccc2N)C(=O)O[C@@H]1C
inactive: [1] | [2] | [3]

CC(C)(C)c1cnc(CSc2cnc(NC(=O)C3CCNCC3)s2)o1
inactive: [1]

CC(C)c1cc(C(=O)N2Cc3ccc(CN4CCN(C)CC4)cc3C2)c(O)cc1O
inactive: [1] | [2] | [3] | [5] | [4]

CC(O)C1C(=O)N2C(C(=O)O)=C(SC3CNC(C(=O)N(C)C)C3)C(C)C12 (configuration not stated)
inactive: [1] | [2] | [3] | [5]

Clc1ccc2ncc(-c3cccc(NC4CNC4)n3)n2c1
inactive: [2] | [3] | [5] | [4]

CC(=O)OCC(=O)[C@@]1(O)[C@H](C)C[C@H]2[C@@H]3C=C(C)C4=Cc5c(cnn5-c5ccccc5)C[C@]4(C)[C@@H]3[C@@H](O)C[C@@]21C
inactive: [1]

CN1c2cc(O)c(N=NC(N)=O)cc2CC1S(=O)(=O)O (configuration not stated)
inactive: [1]

Cc1cc(Nc2cc(CN3CCOCC3)c3nc(C)c(Cc4ccc(Cl)cc4F)n3n2)n[nH]1
inactive: [1] | [2] | [5] | [4]
